From PubChem BioAssay AID504558 (Broad Institute, 2011)
Among all 350,000 compounds or so, about 2,400 (0.69%) were called active. Rule as the data show it: active = inhibition above about 41%; inconclusive = no clear call, values can overlap the other calls; inactive = below that. Shown is part of a subset that was picked to be rich in actives.

Assay: blockers of LMP1-induced NF-kB reporter signal – cell-based, luminescence, single point, primary screen (AID 504558);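 also: 0% = neutral control wells and 100% = reference inhibitor control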
Settings: LMP1-induced NF-kappaB luciferase reporter cells, at 12.5 µM, stronger effect = higher value

Row | Structure (SMILES) | inhibition
1 | CC(C)c1cc(C(=O)NC2CCCCCC2)c2ccccc2n1 | -2.77% (inactive)
2 | Cc1nonc1C(=O)N/N=C/c1ccc(O)cc1 | -10.7% (inactive)
3 | CCN(CC)c1ccc(NC(=O)c2ccc(Cl)nc2)cc1 | 2.91% (inactive)
4 | COc1cccc(NC(=O)CN(C)C(=O)c2cc(Cl)nc3ccccc23)c1 | -0.28% (inactive)
5 | O=C(c1cc2cc(Br)cc(Br)c2oc1=O)N1CCOCC1 | 83.6% (active)
6 | CCOC(=O)c1cc(-c2sc(NC(=O)c3ccccc3)nc2C)n(Cc2ccccc2)n1 | 12.1% (inactive)
7 | Cc1ccccc1NC(=O)Cc1nc(COC(=O)C(C)(C)Oc2ccc(Cl)cc2)cs1 | -2.11% (inactive)
8 | COc1ccc(CN2C(=O)C(CC(=O)NCc3cccc4ccccc34)CC(C(=O)N3CCOCC3)=C2C)cc1 (stereo not drawn) | 1.6% (inactive)
9 | Cc1c(Cl)cnc(NC(=O)COC(=O)C2CCCC2)c1Cl | -6.23% (inactive)
10 | O=C(O)c1cc([N+](=O)[O-])c(Nc2cccc3ccccc23)c([N+](=O)[O-])c1 | 1% (inactive)
11 | CC(=O)Nc1ccccc1NC(=O)c1cc(C)cc(C)c1 | -2.05% (inactive)
12 | CC(=O)NNC(=O)c1csc(Cc2c(Cl)sc3ccc(Cl)cc23)n1 | 8.06% (inactive)
13 | CCOc1cc2ccccc2cc1C(=O)Nc1ccccn1 | -13.7% (inactive)
14 | O=C(COC(=O)/C=C/c1ccc(Cl)cc1)NC1CCS(=O)(=O)C1 (stereo not drawn) | -1.97% (inactive)
15 | Cc1ccsc1C(=O)OCC(=O)c1cc(C)n(CC2CCCO2)c1C (stereo not drawn) | 63.2% (active)
16 | Cc1ccccc1OS(=O)(=O)c1cccc([N+](=O)[O-])c1 | 0.335% (inactive)
17 | CCc1c(N=O)c(-c2ccccc2)n(O)[n+]1[O-] | -1.78% (inactive)
18 | Nc1cccc(OCCCCCOc2cccc(N)c2)c1 | -19.1% (inactive)
19 | O=C(CSc1ncn[nH]1)Nc1nc2c(F)c(F)c(F)cc2s1 | -1.34% (inactive)
20 | COc1cc(C2CC(=O)N3CN(Cc4ccccc4)CSC3=C2C#N)ccc1OCc1ccccc1 (stereo not drawn) | 65% (active)
21 | CCOc1cccc(/C=C/c2ccc3ccccc3n2)c1OC(C)=O | 17.6% (inactive)
22 | CSc1nnc(NC(=O)c2nc(S(=O)(=O)Cc3ccc(C)cc3)ncc2Cl)s1 | 24.2% (inactive)

Row | Structure (SMILES) | inhibition
23 | C[C@H]1CN([C@@H](C)CO)C(=O)CCCn2nncc2CO[C@@H]1CN(C)S(=O)(=O)c1cccc(C#N)c1 | 2.8% (inactive)
24 | Cc1cc(Nc2ccc(C)c(C)c2)n2ncnc2n1 | 8.05% (inactive)
25 | COc1ccccc1C(=O)NC(=S)Nc1ccc(N2CCOCC2)cc1 | 2.08% (inactive)
26 | Cc1cccc(C(=O)OCC(=O)Nc2sccc2C(N)=O)c1C | -0.574% (inactive)
27 | Cn1ncc([N+](=O)[O-])c1C(=O)Nc1cc(Cl)ccc1Cl | 1.05% (inactive)
28 | CC1(c2cccc(N)c2)OCCO1 | -20.7% (inactive)
29 | CCc1nc2c(=O)[nH]cnc2o1 | 1.63% (inactive)
30 | CCc1ccc(CN(C)C(=O)CCc2nnc(-c3ccc(-c4ccccc4)cc3)o2)nc1 | 5.34% (inactive)
31 | O[C@@H]1C[C@H](c2ccccc2)N(Cc2cccs2)C[C@H]1n1cc(C2CC2)nn1 | -8.56% (inactive)
32 | O=C(NN=Cc1ccc2c(c1)CCC2)c1ccccc1O | -10.8% (inactive)
33 | O=C(NCc1ccccc1Cl)C1CCCN1S(=O)(=O)c1ccc(F)cc1 (stereo not drawn) | 45.2% (active)
34 | Cc1cc2cc3n(c2nn1)N=C(Cl)CC3 | 3.98% (inactive)
35 | Cc1ccccc1C(=O)N1CCN(c2ccc(NC(=O)c3cccs3)cc2)CC1 | 49.3% (active)
36 | Cc1csc(SCC(=O)Nc2ccc(C)c(S(=O)(=O)N(C)C)c2)n1 | -5.08% (inactive)
37 | C=CCN1CCN(c2ccncc2S(=O)(=O)N2CCN(C)CC2)CC1 | -2.07% (inactive)
38 | O=C(Nc1ccc(N2CCN(C(=O)c3cccs3)CC2)cc1)c1cccnc1Cl | 6.16% (inactive)
39 | CCn1cc(C(=O)N2CCN(Cc3ccc4c(c3)OCO4)CC2)c2cc(OC)c(OC)cc2c1=O | -0.487% (inactive)
40 | CC(C)CCNC(=O)CC1C(=O)N(Cc2ccccc2)C(C)c2nc3ccccc3n21 (stereo not drawn) | 48.7% (active)
41 | Nc1ccc(C(=O)Nc2ccccc2N)cc1 | 43.3% (active)
42 | O=C(NCCOc1ccccc1)c1ccccc1F | -2.63% (inactive)
43 | COc1ccc(NC(=O)CN2C(=O)NC(C)(c3ccccc3)C2=O)cn1 (stereo not drawn) | 4.57% (inactive)
44 | C[C@@H]1CCCCO[C@H](CN(C)Cc2ccccc2)[C@@H](C)CN([C@H](C)CO)C(=O)c2cc(NS(=O)(=O)c3ccc(Cl)cc3)ccc2O1 | -0.347% (inactive)

Row | Structure (SMILES) | inhibition
45 | COC(=O)[C@H]1C[C@H](OC(=O)NCc2ccccc2)[C@@]2(O)CN(S(=O)(=O)c3ccc(C)cc3)CC2[C@H]1C(=O)OC (stereo partly drawn) | -13.5% (inactive)
46 | O=C(C1=C[C@H](c2coc3ccccc3c2=O)C[C@H](OCc2ccc(CO)cc2)O1)N1CCOCC1 | -1.64% (inactive)
47 | COc1ccc(S(=O)(=O)N2CCC(C(=O)NCCC(=O)Nc3ccccc3OC)CC2)cc1 | 1.21% (inactive)
48 | CC(=O)c1ccc(S(=O)(=O)N2CCN(C(=O)/C=C/c3ccc4ccccc4n3)CC2)cc1 | -1.62% (inactive)
49 | Cc1ccc(-c2cc(C(=O)N/N=C/C=C/c3ccco3)c3ccccc3n2)cc1C | 60.7% (active)
50 | CSCCC(NC(=O)c1ccco1)C(=O)Nc1cc(C)ccn1 (stereo not drawn) | -34.2% (inactive)
51 | COc1ccccc1NC(=O)c1ccc2nc(N3C(=O)CCC3=O)sc2c1 | -13.5% (inactive)
52 | Cc1ccc(C2=C/C(=C\c3cccnc3)C(=O)O2)cc1 | 43.1% (active)
53 | COc1ccc(CN2C[C@H]3CON(C)[C@H]3C[C@H]2c2ccc(-c3cccc(F)c3)cc2)cc1 | 6.65% (inactive)
54 | CCN(CC)C(=O)C1=C(C)N(Cc2ccc(C(C)(C)C)cc2)C(=O)C(CC(=O)NCc2cccc3ccccc23)C1 (stereo not drawn) | -0.881% (inactive)
55 | Cc1csc(NC(=O)c2ccc(-c3ccc(Cl)cc3Cl)o2)n1 | 5.23% (inactive)
56 | CSCCC(NC(=O)c1ccco1)C(=O)OCC(=O)Nc1ncc(Cl)c(C)c1Cl (stereo not drawn) | 59.5% (active)
57 | CN(C)CCN(C(=O)C1CCCCC1)c1nc2cc3c(cc2s1)OCO3 | 0.636% (inactive)
58 | CCCCCOC(=O)c1ccc(N2C(=O)C3C4C=CC(C4)C3C2=O)cc1 (stereo not drawn) | 0.71% (inactive)
59 | CCN(C(=O)Nc1cccc2ccccc12)c1ccccc1 | 2.61% (inactive)
60 | COC(=O)C(C)NC(=O)COc1ccc2ccccc2c1 (stereo not drawn) | -5.65% (inactive)
61 | Cc1ccc(C(=O)NC(=S)Nc2ccc(N3CCOCC3)cc2)cc1 | 1.51% (inactive)
62 | CC(C)CC1C(=O)N(Cc2cn(CC3CCCCC3)nn2)CCS(=O)(=O)N1Cc1ccc(-c2ccc(Cl)cc2)cc1 (stereo not drawn) | 5.31% (inactive)
63 | C[C@H]1CN([C@@H](C)CO)C(=O)CCCn2cc(nn2)CO[C@@H]1CN(C)S(=O)(=O)c1ccccc1C#N | 6.79% (inactive)
64 | C[C@H](CO)N1C[C@H](C)[C@@H](CN(C)C(=O)C2CCCCC2)OCc2cnnn2CCCC1=O | 0.386% (inactive)
65 | CCCCN1C(=O)C(CC(=O)NC(c2ccccc2)c2ccccc2)CC(C(=O)N2CCOCC2)=C1C (stereo not drawn) | -3.52% (inactive)
66 | O=C(OC12CC3CC(CC(C3)C1)C2)c1ccc(NCc2cc(O)ccc2O)cc1 | 44.1% (active)

Row | Structure (SMILES) | inhibition
67 | CC1(C2CC2)NC(=O)N(CC(=O)N2CCN(c3ccccc3F)CC2)C1=O (stereo not drawn) | -9.22% (inactive)
68 | CC(C)c1cc(N=O)cc(C(C)C)c1O | 11.3% (inactive)
69 | NC(=O)C1(Nc2ccccc2Cl)CCCC1 | -6.12% (inactive)
70 | Cc1ccsc1C(=O)OCC(=O)Nc1cccc(F)c1 | -4.47% (inactive)
71 | COc1cccc(NC(=O)Nc2ccc(F)cc2)c1 | -3.33% (inactive)
72 | O=C(COC(=O)c1cccc(Cl)c1Cl)NC1CCCCCC1 | -5.21% (inactive)
73 | COc1cc2c(cc1OC)CN(CC(=O)Nc1ccc(F)cc1)CC2 | 9.89% (inactive)
74 | Cc1ccc(/C=N/NC(=O)C2=NNC(c3ccccc3)(c3ccccc3)C2)c(O)c1 | 61.6% (active)
75 | COc1ccccc1OCCCC(=O)Nc1ccc2c(c1)OCCO2 | -0.694% (inactive)
76 | COc1ccc(/C=C/c2noc(-c3ccccc3OC(C)=O)n2)cc1 | 9.61% (inactive)
77 | O=C(Cc1ccc([N+](=O)[O-])cc1)NCCS(=O)(=O)N1CCN(c2ccccc2)CC1 | -3.09% (inactive)
78 | Cc1onc(-c2ccccc2)c1-c1nnc(COC(=O)c2ccc(N(C)C)cc2)o1 | 16.7% (inactive)
79 | C=CCn1c(C)cc(C2=NNC(=NCC)SC2)c1C | 86.2% (active)
80 | O=C(CSc1ncnc2sccc12)NC1CCS(=O)(=O)C1 (stereo not drawn) | 5.19% (inactive)
81 | COc1cccc(/C=N/NC(=O)c2[nH]nc3c2CCc2ccccc2-3)c1O | 69.4% (active)
82 | CC1=C(C(=O)N(C)C)CC(CC(=O)NCCc2ccccn2)C(=O)N1CCC1=CCCCC1 (stereo not drawn) | 1.75% (inactive)
83 | CN(c1ccc2nc3ccccc3c(=O)n2n1)C1CCCCC1 | 76% (active)
84 | COc1ccc(C(CNC(=O)c2ccc(OCc3cscn3)cc2)N2CCCC2)cc1 (stereo not drawn) | -12% (inactive)
85 | CN(C)C(CNC(=O)c1cc(Br)c(Br)s1)c1ccco1 (stereo not drawn) | -1.49% (inactive)
86 | NC(=S)NN=Cc1ccc(OC(=O)COc2cc(Cl)c(Cl)cc2Cl)cn1 | 12.2% (inactive)
87 | Cc1sc2nc(CC(N)=O)[nH]c(=O)c2c1-c1ccccc1 | -10.6% (inactive)
88 | C=CCNc1cnn(-c2ccc(C)cc2)c(=O)c1Cl | -12.1% (inactive)
